# Test results: ChEMBL document CHEMBL3988442, “University of Dundee, Small-Polar-MMV Screening Library” (2021)
# Out of some 69,000 compounds screened, about 420 (0.61%) showed an effect of 50% or more. What follows is part of a selection rich in strong results, with near analogues and random picks from the rest.
# Molecular target: T1, Histidine--tRNA ligase (Leishmania infantum) (UniProt A4I591)
# T1 sequence (whole entry): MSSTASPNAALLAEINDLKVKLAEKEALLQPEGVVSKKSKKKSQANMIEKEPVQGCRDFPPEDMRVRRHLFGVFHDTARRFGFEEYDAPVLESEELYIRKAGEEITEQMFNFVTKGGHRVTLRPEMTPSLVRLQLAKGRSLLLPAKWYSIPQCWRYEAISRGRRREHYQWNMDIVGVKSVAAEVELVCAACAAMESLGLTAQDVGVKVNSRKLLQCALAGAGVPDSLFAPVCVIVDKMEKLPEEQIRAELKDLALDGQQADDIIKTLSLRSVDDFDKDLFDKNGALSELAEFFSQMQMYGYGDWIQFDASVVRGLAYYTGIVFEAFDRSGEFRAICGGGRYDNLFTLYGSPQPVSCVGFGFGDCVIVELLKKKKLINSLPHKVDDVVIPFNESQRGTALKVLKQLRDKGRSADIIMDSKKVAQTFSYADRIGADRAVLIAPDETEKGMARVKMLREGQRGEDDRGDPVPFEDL
# Assay: Leishmania infantum Histidine tRNA synthetase (LdHisRS)
# Assay type: functional
# Set-up: scale not given: in the data most compounds retested in dose-response had high values
# Settings: 30 µM
row,SMILES,Percent Effect [%]
1,Cn1cccc1C(=O)N[C@@H]1CN(Cc2cccs2)[C@@H]2COC[C@@H]21,5.71
2,CC(C)CS(=O)(=O)N1C[C@H]2C[C@H](C(=O)N3CCOCC3)[C@@H](C1)O2,1.89
3,N#Cc1cccc(CN2CCN(C(=O)C3CCC3)[C@@H]3CS(=O)(=O)C[C@@H]32)c1,23.3
4,COc1ccc(-n2cc(CNC(=O)c3ccccn3)nn2)cc1,18.8
5,Cc1cc(N2CCN(CC(=O)N(C)C)CC2)nc(-c2ccncc2)n1,51.4
6,CC(C)CN1C(=O)CO[C@@H]2CN(C(=O)N(C)C)C[C@H]21,8.77
7,COc1ccc(C(=O)N2CCN(c3cc(CCN)nc(C)n3)CC2)cc1,50.4
8,CCN1C(=O)CC[C@@H]2[C@H]1CCN2S(=O)(=O)Cc1ccc(C)cc1,8.06
9,CN(c1cccnn1)[C@@H]1CC[C@@H]2CN(Cc3cccc(C(=O)O)c3)C[C@@H]21,5.63
10,Cc1cnccc1N1CCCN(C(=O)CCCn2ccnc2C)CC1,12.9
11,CNC1CCN(C2CCN(c3ccc(-c4ccco4)cc3)CC2)CC1,42.1
12,FC1(F)CCN(c2ccccc2)CC12CCN(c1ncccn1)C2 (stereo unspecified),21.4
13,COCCOc1ncccc1C(=O)N1CCCCC1c1nccs1 (stereo unspecified),14.9
14,Cc1cccc(CN2CCS(=O)(=O)[C@@H]3CCN(C(=O)C4CC4)CC[C@@H]32)n1,5.26
15,CN(CCCOc1ccccc1)C(=O)CN1CCc2cncnc2C1,65.2
16,CCCn1cc(NC(=O)c2ccc(S(=O)(=O)CC)cc2)ccc1=O,114
17,O=C1CC(c2ccc(C(=O)O)cc2)c2ncn(-c3ccccc3Cl)c2N1 (stereo unspecified),45
18,CCS(=O)(=O)c1ccc(N2CCC(N)CC2)cc1,11.6
19,CCc1c(C(=O)N2CCN(C)[C@@H]3CS(=O)(=O)C[C@@H]32)[nH]c2ccccc12,11
20,O=c1[nH]c2cc3c(cc2cc1CN1CCCC1c1ccccn1)OCO3 (stereo unspecified),14.5
21,CCc1cnc(CN(C)C(C)C(=O)N2CCc3ccccc3C2)s1 (stereo unspecified),9.09
22,O=C(c1ccccc1)N1C[C@@H]2CCCO[C@@H]2[C@H](N2CCCC2)C1,22.8
23,O=C(c1ccc[nH]1)N1C[C@H]2CC[C@@H]1CN(c1ncccn1)C2,21.7
24,c1coc(CN2CCO[C@H]3[C@@H](OCC4CC4)CC[C@@H]32)c1,9.62

row,SMILES,Percent Effect [%]
1,O=C(c1ccccn1)N1CC[C@H]2C(=O)N(c3ccsc3)CCO[C@H]2C1,18
2,CN(C)CC(=O)N1CCc2sc(C(=O)N3CCOCC3)cc21,15.8
3,c1cc(-c2ccc3c(c2)C2(CCNCC2)CC3)ccn1,13.8
4,CC(=O)N1CCO[C@@H]2CN(S(=O)(=O)c3ccc(F)cc3)CC[C@@H]2C1,17
5,OC[C@H]1CC[C@]2(CC1)CN(Cc1ccsc1)Cc1ccccc1O2,16.5
6,CS(=O)(=O)c1ccc(OCCCN2CCc3cncnc3C2)cc1,12.5
7,COc1cccc(CNc2cc(C)nc(-c3ccncc3)n2)c1OC,52
8,Cc1cccc(S(=O)(=O)N2C[C@H]3C[C@H](C(=O)NCC(C)C)[C@@H](C2)O3)c1,12
9,Cc1ncsc1CN1C[C@@H]2COC[C@]2(CNC(=O)c2ccccc2)C1,20.5
10,O=c1[nH]nc(CNCc2ccc(OC34CCCN(CC3)C4)cc2)[nH]1 (stereo unspecified),17.6
11,CN1CCCC1c1cccc(Cc2ccccc2F)n1 (stereo unspecified),16.7
12,COc1ccc(Oc2ncccc2F)cc1CN1CCCC1,15.8
13,COc1ccccc1CN1C(=O)O[C@@H]2CN(C(C)C)C[C@@H]21,3.33
14,COc1cccn(CC(=O)N(C)CCC2CCOCC2)c1=O,91.2
15,CN(C[C@@H]1CCC[C@@H]2CN(c3ncccn3)C[C@@H]21)C1CC1,23.3
16,O=C(Nc1cccn(Cc2ccccc2)c1=O)c1ccncc1F,68.6
17,O=C1[C@H]2CC[C@H](CN(C3CSCCSC3)C2)N1Cc1cscn1,11.4
18,O=C(NCc1cccnc1N1CCc2ccccc2C1)c1cnc[nH]1,18.6
19,COc1cc(F)c(S(=O)(=O)Nc2cnc(O)cc2C)cc1OC,97.6
20,CN(C)CC(=O)N1CCC2(CCc3ccc(-c4ccncc4)cc32)CC1,22.4
21,O=C1CC(c2ccco2)c2sc(C(=O)O)c(-c3ccccc3)c2N1 (stereo unspecified),91.4
22,Cc1ccc2[nH]c(CO[C@H]3CN(C(=O)C4CC4)C[C@H]3F)nc2c1,4.05
23,Cc1nc(CNCc2cccc(OC34CCCN(CC3)C4)c2)n[nH]1 (stereo unspecified),24.7
24,O=C(c1cscn1)N1C[C@H]2CCCC(OCc3cccnc3)[C@H]2C1 (stereo partly specified),17

row,SMILES,Percent Effect [%]
1,COCCN1CCO[C@H]2CN(Cc3cc[nH]n3)C[C@H]21,23.8
2,CCn1ncc(CN2C[C@@H]3CCCN3C[C@H]2CCSC)c1C,-58
3,CC(C)CNC(=O)[C@H]1C[C@@H]2CN(C(=O)NCC3CCCCC3)C[C@H]1O2,17.2
4,Cc1cc(C(=O)NCC(F)(F)F)c2c(C3CCNCC3)noc2n1,19.3
5,O=C(c1ccc(F)cc1)N1C[C@@H]2CCN(c3cccnc3)C[C@@H]2C1,20.6
6,Cc1ccc(C)c(OC(C)C(=O)NCCNc2cccnc2)c1 (stereo unspecified),60.6
7,Cc1cc(C)cc(NC(=O)Nc2c(O)oc3ccccc3c2=O)c1,16.1
8,Cn1nccc1C(=O)N1C[C@@H]2CC[C@H](Oc3cccc(F)c3)[C@@H]2C1,18
9,CCCC(=O)N(CCN1CCOCC1)c1nc2c(OC)ccc(C)c2s1,-3.48
10,Cn1nc(Cn2ccnc2)c2c1CN(c1nccs1)C2,52.6
11,O=C(Nc1cnccn1)[C@@H]1COC[C@H]2CN(C3CCC3)C[C@H]21,12.3
12,CCc1ccc(C(=O)N2C[C@@H]3COC[C@@H](C(=O)NC)[C@@H]3C2)cc1,14
13,Cc1ccc(N2CC3(CCN(c4nccs4)C3)C2)nn1,9.52
14,N#Cc1ccc(N2CCCC3(CCN(c4cccnc4)CC3)C2)cc1,51.4
15,Cc1noc([C@@H]2C[C@H]3CN(CC4CCOCC4)C[C@H]3O2)n1,10.5
16,Cc1cnc(N2C[C@@H]3CN(Cc4ccco4)CCC[C@]3(C(=O)O)C2)nc1,19.4
17,CC(C)(C)CC(=O)Nc1ccccc1SCC(N)=O,9.57
18,CCc1ccc(C(=O)NCCNc2ncccn2)cc1,2.63
19,COC[C@@]12CCO[C@@H]1CCN(C(=O)CCc1ccccc1Cl)C2,12.9
20,O=C(O)C1c2nc[nH]c2CCN1CC(c1ccccc1)c1ccccc1 (stereo unspecified),107
21,Cc1nc(-c2ccc(CC(=O)N3CCN(C(=O)C4CC4)CC3)cc2)cs1,21.2
22,CO[C@H]1CN(C(=O)c2ccc[nH]2)[C@@H]2COC[C@H]12,-140
23,NC(=O)C1=NN2C(=NS(=O)(=O)c3ccccc32)N1,14.8
